High-throughput results deposited in PubChem BioAssay by Broad Institute.
In the library only some 2.2% were active in any assay of this set; here they are far more common.
PvdQ acylase – P. aeruginosa PvdQ acylase inhibition | 340,000 compounds, 0.063% hits | purified PvdQ acylase, fluorescence plate reader | AID 488965 | inhibition, % at 10 µM; in the data active = inhibition above about 30%, passing the limit was not always enough; inconclusive = no clear call, values can overlap the other calls;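 note: 0% = vehicle neutral wells and 100% = reference inhibitor wells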
Statin myotox sup – protects C2C12 myotubes from simvastatin toxicity | rescue of ATP level, % at 7.49 µM | 330,000 compounds, 0.78% hits | ATP luminescence, 48 h; scaled: DMSO 0, geranylgeraniol control 100 | AID 602340;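 active = mean ATP rescue above about 67%, or every replicate alone reaching that limit, limit read from the data, passing the limit was not always enough; inconclusive = no clear call, values can overlap the other calls; inactive = mean under the limit and some replicate under it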;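 note: myotubes were challenged with 10 µM simvastatin during compound exposure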
PGC1a acetyl inh – PGC1a acetylation modulation, inhibitor mode; inhibition, % at 15.6 µM; U2OS PGC1a acetylation, AlphaScreen anti-acetyl-lysine; with virally co-expressed GCN5 acetyltransferase; 350,000 compounds, 0.17% hits;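 active = every replicate shows inhibition of at least 40%; inconclusive = mean inhibition at least 40% but some replicate below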;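 note: 0% = neutral control wells and 100% = positive control wells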
DENV2 CPE rescue – DENV2-induced cell death inhibition | 350,000 compounds, 1.7% hits | CPE inhibition, % at 9.99 µM | DENV2-infected cells, cytopathic effect rescue, plate reader; in the data active = CPE inhibition above about 20%, passing the limit was not always enough; inconclusive = no clear call, values can overlap the other calls; tested in BHK-21 cells;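 note: 0% = median of neutral control wells and 100% = median of positive control wells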
miR122 inh – inhibitors of miR-122 in Huh7 cells; Huh7 miR-122 Renilla luciferase sensor, 48 h; neutral wells = 0, positive control = 100; activation (reporter increase), % at 12.5 µM; 340,000 compounds, 0.3% hits;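 active = mean replicate activation score at least 90 and every replicate individually at or above 90; inconclusive = only one of the two criteria met; inactive = neither criterion met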;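 note: higher luciferase means less miR-122 activity so hits act as miR-122 inhibitors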
* marks the source's active call; other numbers are inactive results; ? = inconclusive; . = no result given; ! = repeats disagree; [ ] = dose if it differs, or a comment.

SMILES	PvdQ acylase	Statin myotox sup	PGC1a acetyl inh	DENV2 CPE rescue	miR122 inh
C[C@H](CO)N1C[C@H](C)[C@@H](CN(C)Cc2ccc(C(=O)O)cc2)Oc2ccc(NC(=O)NC3CCCCC3)cc2C1=O	.	-2.9	-6.9	44.9*	0.8[16.7 µM]
O=C(Nc1nc2ccc(S(=O)(=O)N3CCCCC3)cc2s1)C1CCCO1 (centres undefined)	-15.7	.	.	.	69.9
O=C(C[C@H]1CC[C@H]2[C@@H](COC[C@H](O)CN2CC2CCCC2)O1)NCC1CC1	.	.	-1.7	4.2	.
O=C(CC1CC1)N[C@@H]1C[C@@H]2O[C@@H](CO)CC[C@@H]2O[C@@H]1CCc1ccc(C#Cc2ccccc2)cc1	.	.	5.1	3.8	.
C/C(Cn1ncc(N2CCOCC2)c(Cl)c1=O)=N\O	-9.0	1.8	1.6	28.6*	-0.9
CC=Cc1ccc2n(c1=O)C[C@@H]1[C@@H](CO)[C@H](C(=O)NCCC)N(Cc3cccc(F)c3)[C@H]21 (mixture of isomers)	.	7.4	-16.9	5.4	-4.2[16.7 µM]
Cc1ccccc1Nc1cc2ccccc2c(=O)[nH]1	9.9	.	-1.6	.	5.6
CCS(=O)(=O)N1CCCC(C(=O)NCCc2ccc(OC)c(OC)c2)C1 (centres undefined)	-12.6	127.2*	-5.7	.	-7.7
O=C(Nc1cccc(C(F)(F)F)c1)c1csc(COCCO)n1	.	1.5	-8.4	24.3*	0.7
COc1ccc(-c2ccc(OC)c([C@H]3[C@H]4C=CC[C@@H](C)[C@@H]4C(=O)N3Cc3ccccc3)c2)cc1OC	-11.0	-5.1	.	2.3	14.7
CO[C@H]1CN(C)C(=O)c2cc(NC(=O)Nc3cccc(F)c3)ccc2OC[C@@H](C)N(C(=O)Nc2c(C)noc2C)C[C@@H]1C	.	3.7	0.2	0.8	.
O=C(COc1ccc2ccccc2c1)NNC(=O)Cc1cccc2ccccc12	-10.9	114.2*	-2.5	.	-4.0
CO[C@@H]1CN(C)C(=O)c2cc(NS(=O)(=O)CC(F)(F)F)ccc2OC[C@H](C)N(Cc2cccnc2)C[C@H]1C	.	10.7	6.5	-8.3	.
CO[C@H]1CN(C)C(=O)c2ccc(NC(=O)Nc3ccc(Cl)cc3)cc2OC[C@H](C)N(C)C[C@H]1C	.	-25.1	.	27.5*	0.9[16.7 µM]
Cc1noc(C)c1NC(=O)N(C)C[C@@H]1OCCCC[C@@H](C)Oc2ccc(NC(=O)NC3CCCCC3)cc2C(=O)N([C@@H](C)CO)C[C@H]1C	.	.	-11.9	75.8*	3.9[16.7 µM]
C[C@@H]1CN([C@H](C)CO)C(=O)c2cccc(NC(=O)Nc3ccccc3)c2O[C@H]1CN(C)C(=O)Nc1ccccc1	.	36.5	-6.3	52.3*	-5.5[16.7 µM]
COC(=O)[C@]1(Cc2ccccc2)N[C@H](CN(C)S(=O)(=O)c2ccc(-c3ccccc3)cc2)[C@@H]2C(=O)N(Cc3ccccc3)C(=O)[C@@H]21	-11.1	-1.9	6.5	4.3	-1.5
C[C@@H]1CN([C@H](C)CO)C(=O)c2cc(NC(=O)Nc3cccc4ccccc34)ccc2O[C@@H](C)CCCCO[C@@H]1CN(C)CC1CCCCC1	.	.	-5.3	45.2*	-29.6[16.7 µM]
O=C1/C(=C/c2ccccc2)CCC1C1CCCC1 (centres undefined)	9.3	-6.6	2.8	.	0.0
CCC(=O)N1C[C@H](C)[C@H](OC)CN(C)C(=O)c2ccc(NC(=O)C3CC3)cc2OC[C@H]1C	.	1.7	-4.1	9.0	.
CN(C)C(=O)C[C@@H]1CC[C@H]2[C@@H](COc3ccc(NC(=O)C4CCCCC4)cc3C(=O)N2C)O1	.	-15.2	7.8	9.7	0.1[16.7 µM]
CC(=O)Nc1ccc(S(=O)(=O)Nc2nc3ccc(C)cc3s2)cc1	23.0	-1.6	.	.	10.5
COc1ccc(S(=O)(=O)N(C)C[C@H]2Oc3ccc(NC(=O)Nc4ccc(F)cc4)cc3C(=O)N([C@@H](C)CO)C[C@@H]2C)cc1	.	-5.3	2.0	-3.6	1.0[16.7 µM]
CC(=O)N(c1cccc(C)c1)S(=O)(=O)c1ccc(Cl)cc1	-10.1	8.4	53.0*	1.3	9.4
CSCC[C@H](NC(=O)OC(C)(C)C)c1nnc(SCC(N)=O)o1	-2.3	10.1	4.2	.	-7.5
SMILES	PvdQ acylase	Statin myotox sup	PGC1a acetyl inh	DENV2 CPE rescue	miR122 inh
C[C@@H]1CN([C@H](C)CO)C(=O)Cc2cc(NC(=O)CCCCCC(=O)Nc3ccccc3N)ccc2O[C@@H]1CN(C)Cc1ccccc1	.	?	2.4	-7.6	9.0[16.7 µM]
C[C@@H]1CN([C@H](C)CO)C(=O)CCCn2nncc2CO[C@H]1CN(C)S(=O)(=O)c1cn(C)cn1	.	-6.0	105.5*	16.2	-2.1
C[C@H]1CN([C@@H](C)CO)C(=O)c2cc(/C=C/c3ccccc3)cnc2O[C@H]1CN(C)S(=O)(=O)c1cccs1	.	2.5	0.2	0.8	.
CC(=O)Nc1cccc(-c2ccnc3c2CC(C)(C(=O)Nc2ccc(Cl)c(C(F)(F)F)c2)O3)c1 (centres undefined)	.	80.5*	-15.1	4.8	1.0
C[C@H](CO)N1C[C@H](C)[C@@H](CN(C)C(=O)Nc2ccc(C(F)(F)F)cc2)OCCCC[C@H](C)Oc2ccc(NC(=O)Nc3ccc4c(c3)OCO4)cc2C1=O	.	10.0	6.3	-2.7	-0.6[16.7 µM]
C[C@H]1CN([C@@H](C)CO)S(=O)(=O)c2ccc(C3=CCCC3)cc2O[C@H]1CN(C)Cc1cncnc1	.	3.3	-63.5	14.9	3.8[16.7 µM]
Cc1cc(OCC(=O)NC2CC(C)(C)NC(C)(C)C2)c(C)cc1Br	-3.0	-14.9	.	42.1*	.
C[C@H]1CN([C@@H](C)CO)C(=O)CCCn2nncc2CO[C@H]1CN(C)S(=O)(=O)c1ccc(Oc2ccccc2)cc1	.	-2.0	36.8	29.6*!	-6.3
C/C(=N\NC(=O)c1ccccc1O)C1C(=O)c2ccccc2C1=O	-4.6	-16.9	-5.0	.	119.1*
C/C=C/c1ccc([C@H]2[C@H]3CN(CCC(F)(F)F)CCCCN3[C@H]2CO)cc1	.	-3.1	-3.2	18.6	6.0[16.7 µM]
O=S(=O)(NCCC1=CCCCC1)c1ccccc1Br	4.1	-1.2	.	1.4	139.9*
Cc1ccc(C(=O)NC(=S)N(C)C2CCCCC2)cc1Br	-7.8	-8.5	.	2.6	-9.7
Cc1csc2ncc(C(=O)Nc3cccc(C(F)(F)F)c3)c(=O)n12	-6.6	106.8*	-3.2	-7.3	-1.7
COc1cc2c3c(c1)C1(C(=O)N3C(C)(C)C=C2C)C(C#N)=C(N)Oc2cc(C)oc(=O)c21 (centres undefined)	-6.8	113.9*	-1.4	.	2.1
Cc1[nH]nc2c1C1(C(=O)N(Cc3ccc(Cl)cc3)c3ccccc31)C(C#N)=C(N)O2 (centres undefined)	15.0	104.9*	-3.1	.	-0.6
CCCCOC(=O)CSC1=C(C#N)C(c2ccc3c(c2)OCO3)CC(=O)N1 (centres undefined)	-11.1	101.5*	6.2	.	7.4
Cc1cccc(OCCn2c(=O)n(C)c3ccccc32)c1	-9.1	19.2	-14.2	68.9*	3.6
C[C@H]1CN([C@@H](C)CO)C(=O)Cc2cc(N(C)C)ccc2O[C@@H]1CN(C)Cc1ccc(C(=O)Nc2ccccc2N)cc1	.	36.3	-8.1	4.8	26.7[16.7 µM]
C[C@H](CO)N1C[C@H](C)[C@@H](CN(C)CC2CCCCC2)OCc2cn(nn2)CCCC1=O	.	-17.8	1.5	-5.7	-0.6[16.7 µM]
O=C(O)CNC(=O)c1ccc(NS(=O)(=O)c2ccc3ccccc3c2)cc1	5.0	8.2	.	31.1*	.
COc1ccc(S(=O)(=O)N(C)C[C@@H]2Oc3ccc(NC(=O)Nc4ccc5c(c4)OCO5)cc3C(=O)N([C@H](C)CO)C[C@H]2C)cc1	.	.	0.5	?	-3.1[16.7 µM]
CC(=O)NC(c1cc(Cl)c2cccnc2c1O)C(C)C (centres undefined)	3.0	80.7*	35.9	41.7*	-19.6
